Source: PubChem
Only a selection was taken, and hits are over-represented in it overall.
SF1 inhibitor: inhibitors of human nuclear receptor SF-1. Q13285. CHO-K1 Gal4-SF-1 LBD luciferase reporter. inhibition, % at 10 µM. hit rate 0.55% among 65,000;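 active means inhibition above the mean inhibition of all tested compounds plus 3 SD, cut at about 48% in these data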
Numbers stand for hits.

`CCC(=O)N1CCc2cc(S(=O)(=O)NC(C(=O)NCc3ccccc3)C(C)C)ccc21` (stereo not drawn) gave SF1 inhibitor inactive.
Screening Cn1c(=O)n(CCOc2ccccc2Cl)c2ccccc21 returned SF1 inhibitor inactive.
For c1ccc(CN2CCN(c3ncnc4c3[nH]c3ccccc34)CC2)cc1 the results were SF1 inhibitor 50.
`COc1cccc(OCc2nnc(SCC(=O)NCc3ccco3)n2CCc2ccccc2)c1` gave SF1 inhibitor inactive.
`CC(C)CCn1c(Sc2nc3ccccc3s2)nc2c1c(=O)[nH]c(=O)n2C` gave SF1 inhibitor inactive.
For CCCCn1c2nc3ccccc3nc2c2c(=N)oc(C)nc21 the results were SF1 inhibitor inactive.
For O=C(Cn1cnc2ccccc2c1=O)Nc1ccc2c(c1)OCCO2 the results were SF1 inhibitor inactive.
Cn1c(-c2ccc(Br)o2)nc2ccccc21 was read as SF1 inhibitor inactive.
Screening Cc1ccccc1-c1noc(-c2ccc(O)cc2)n1 returned SF1 inhibitor inactive.
Screening Cc1cc(C(=O)Nc2sc3c(c2C#N)CCC3)no1 returned SF1 inhibitor inactive.
For O=C(CSc1cn(Cc2ccccc2)c2ccccc12)Nc1nccs1 the results were SF1 inhibitor inactive.
Screening c1ccc(CCCc2nc(-c3ccccn3)no2)cc1 returned SF1 inhibitor inactive.
`Cc1ccc(C(=O)Nc2ccc3c(c2)CCC3)o1` gave SF1 inhibitor inactive.
Screening COc1cc2nc(=S)n3[nH]c(CCn4nc(C)cc4C)nc3c2cc1OC returned SF1 inhibitor 61.
Screening Cn1c(-c2ccc3c(c2)OCO3)cnc1NCc1ccccc1 returned SF1 inhibitor inactive.
`O=C(CN1CCOc2ccccc21)NC1CC1` gave SF1 inhibitor inactive.
`c1ccc2c(c1)oc1c(Nc3ccc(CN4CCOCC4)cc3)ncnc12` gave SF1 inhibitor inactive.
For COc1ccc(NC(=O)c2cc3ccccc3o2)cc1 the results were SF1 inhibitor inactive.
For COc1ccc(OC)c(S(N)(=O)=O)c1 the results were SF1 inhibitor inactive.
`CCOC(=O)C1=C(C)NC(=O)NC1c1ccc2c(c1)OCCO2` (stereo not drawn) gave SF1 inhibitor inactive.
Screening Cc1csc(NC(=O)Nc2cccc(Cl)c2)n1 returned SF1 inhibitor inactive.
CCOC(=O)C1=C(C)N(C)C(C)=C(C(=O)OCC)C1c1cccnc1 was read as SF1 inhibitor inactive.
CCOc1ccc(Nc2cc(C)nc(-n3nc(C)cc3C)n2)cc1 was read as SF1 inhibitor 64.9.
Screening CCn1c(-c2ccc(N(C)C)cc2)nc2ccccc21 returned SF1 inhibitor inactive.
`Cc1ccnc2ccc(-c3nc4ccccc4o3)cc12` gave SF1 inhibitor inactive.
`CCOc1ccccc1C(=O)N1CCN=C1SC` gave SF1 inhibitor inactive.
CCOC(=O)N1CCC(NC(=O)C2CCCN(Cc3nc(-c4cccc(Cl)c4)oc3C)C2)CC1 (stereo not drawn) was read as SF1 inhibitor 58.
`CC1(C)Cc2c(c(-c3ccco3)[nH]c(=O)c2C#N)CO1` gave SF1 inhibitor inactive.
For CSC1=C(C#N)C(c2ccc(Cl)cc2)C2=C(CC(C)(C)CC2=O)N1 (stereo not drawn) the results were SF1 inhibitor 52.
`O=C(Nc1ccc2c(c1)OCO2)c1ccc(COc2ccc3c(c2)CCC3)o1` gave SF1 inhibitor inactive.
O=C(Nc1ccccc1)c1cccc(-c2nnc(-c3ccccc3)o2)c1 was read as SF1 inhibitor 62.7.
`COc1ccc(CCNc2c(C)c(C)nc3ncnn23)cc1` gave SF1 inhibitor 81.
`CN1CCN(c2ccc(NC(=O)c3ccc4c(c3)OCO4)cc2)CC1` gave SF1 inhibitor inactive.
CCOC(=O)C(CCSC)NC(=O)CN (stereo not drawn) was read as SF1 inhibitor inactive.
For CSc1nc2sc3c(c2c(=O)n1C)CCC(C)C3 (stereo not drawn) the results were SF1 inhibitor inactive.
CCc1c(C#N)c(N)nc(SCC(=O)OCc2ccccc2)c1C#N was read as SF1 inhibitor inactive.
Screening Cc1cc(C(=O)Nc2sc3c(c2C#N)CCCC3)no1 returned SF1 inhibitor inactive.
`Brc1cccc(-c2nnc(-c3ccccc3)o2)c1` gave SF1 inhibitor inactive.
`CCc1ccc(-c2ccc(C(=O)O)cc2)nc1` gave SF1 inhibitor inactive.
For Cc1cc2c(c(=O)n1CCCn1ccnc1)C(c1ccco1)C(C#N)=C(N)O2 (stereo not drawn) the results were SF1 inhibitor inactive.
Screening COc1ccc(CCNc2nc(C)nc3c2oc2ccccc23)cc1OC returned SF1 inhibitor 57.9.
Screening CCOC(=O)c1cnc(-n2nc(C)cc2C)nc1NCc1ccc2c(c1)OCO2 returned SF1 inhibitor inactive.
CC1(c2ccccc2)NC(=O)N(CCN2C(=O)c3ccccc3C2=O)C1=O (stereo not drawn) was read as SF1 inhibitor inactive.
Screening Cc1nnc(Sc2nc(Sc3nnc(C)s3)nc(N3CCN(C)CC3)n2)s1 returned SF1 inhibitor 96.
`O=C(Cn1nnc(-c2ccccc2)n1)OCc1csc(-c2ccccc2)n1` gave SF1 inhibitor inactive.
CCCCC1CCC(c2nc(-c3ccccn3)no2)CC1 (stereo not drawn) was read as SF1 inhibitor inactive.
Screening COc1ccccc1NC(=O)CSc1nnc(-c2ccc(C)cc2)o1 returned SF1 inhibitor inactive.
